According to PubChem BioAssay:
Unmarked numbers belong to inactive results. Activity calls are given as the source filed them. The rule behind the calls is not given here.

Target: L-lactate dehydrogenase (Plasmodium falciparum (isolate CDC / Honduras)) (UniProt Q27743)
Experiment: PfLDH activity inhibition – cell lysate, 3D7 strain, counter-screen for P. falciparum growth inhibition project (AID 2304);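 note: 0% = vehicle and 100% = reference inhibitor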
Settings: P. falciparum 3D7 crude extract, LDH APAD/NBT absorbance; at 2 µM; active compounds read high

L-lactate dehydrogenase (Plasmodium falciparum (isolate CDC / Honduras)), sequence (Q27743 whole entry, looked up): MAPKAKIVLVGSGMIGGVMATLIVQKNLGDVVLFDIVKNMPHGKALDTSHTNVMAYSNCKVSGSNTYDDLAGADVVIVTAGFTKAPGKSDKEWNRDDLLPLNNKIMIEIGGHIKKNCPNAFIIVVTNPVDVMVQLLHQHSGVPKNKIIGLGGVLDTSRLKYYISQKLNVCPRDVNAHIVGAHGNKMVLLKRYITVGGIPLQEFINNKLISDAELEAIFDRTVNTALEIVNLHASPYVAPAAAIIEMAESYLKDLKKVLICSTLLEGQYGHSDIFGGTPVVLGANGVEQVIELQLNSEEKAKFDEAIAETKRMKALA

**Q.** For `Cc1cc(NN=Cc2cccc(F)c2)c2ccc(F)cc2n1`, which inhibition is on record?
**A.** -2%

**Q.** With `CN1CCc2cc(I)c(O)cc2C1Cc1ccccc1Cl` (stereo not given) as the molecule, how does the inhibition read?
**A.** -2%

**Q.** For `O=C(/C=C/c1ccc(Cl)c(Cl)c1)NCCCCCN1CCN(C(=O)Nc2ccc(Cl)c(C(F)(F)F)c2)CC1`, which inhibition is on record?
**A.** 3%

**Q.** Which inhibition does the source give for `CCN1CCC(N(Cc2ccc(-c3ccc(C(F)(F)F)cc3)cc2)C(=O)Cn2c(CCc3cccc(F)c3F)cc(=O)c3ccccc32)C1` (stereo not given) here?
**A.** 3%

**Q.** With `Cc1cc2nc(-c3ccc(/C=C/C(=O)NCc4ccc(Cl)c(Cl)c4)cc3)[nH]c2cc1C` as the molecule, how does the inhibition read?
**A.** -1%

**Q.** With `CC(=O)Nc1cccc(CNCc2ccc(-c3cnc(N4CCCC(C)(C)C4)nc3)cc2)c1` as the molecule, how does the inhibition read?
**A.** 0%

**Q.** For `Cc1cc(NCCc2ccccc2)nc(/N=C(\N)Nc2ccccc2Cl)n1`, which inhibition is on record?
**A.** -8%

**Q.** With `CC(C)CC(NC(=O)c1cccc(OCCN2CCOCC2)c1)C(=O)NC(/C=N/NC(=O)c1ccccc1)CCc1ccccc1` (stereo not given) as the molecule, how does the inhibition read?
**A.** -9%

**Q.** Which inhibition does the source give for `CC(C)(C)c1cc(C(=O)Nc2ccc(C(=N)N)cc2)c(O)c(C(C)(C)C)c1` here?
**A.** -2%

**Q.** Which inhibition does the source give for `Cc1ccc2c(NN=Cc3ccc(N(C)C)cc3)cc(C)nc2c1` here?
**A.** 8%

**Q.** With `CC1CCCN(S(=O)(=O)c2cc(Br)cc3c2N(C(=O)C2CC2)CC3)C1` (stereo not given) as the molecule, how does the inhibition read?
**A.** -3%

**Q.** With `Cc1cc(OCCCN2CCCCC2)ccc1NC(=O)COc1ccc(Cl)cc1C(=O)c1cc(C#N)cc(C(F)(F)F)c1` as the molecule, how does the inhibition read?
**A.** -5%

**Q.** With `CCCCCCN1CCC(NCc2cccc([N+](=O)[O-])c2)CC1` as the molecule, how does the inhibition read?
**A.** 0%

**Q.** For `CCCCCN1CCCN(Cc2cccc(NC(=O)c3ccc(Cl)c(Cl)c3)c2)CC1`, which inhibition is on record?
**A.** 0%

**Q.** Which inhibition does the source give for `CCc1c(CCNCCCCCCNCCc2ccc([N+](=O)[O-])cc2)ccc(OC)c1OC` here?
**A.** 6%

**Q.** Which inhibition does the source give for `Cc1cc(-c2ccc(NC(=O)N3CCc4cc(Br)c(N5CCN(C)CC5)cc43)cc2)ccc1C#N` here?
**A.** 0%

**Q.** Which inhibition does the source give for `COc1ccccc1C1CCN(C2CCC(NC(=O)/C=C/c3cc(F)cc(C(F)(F)F)c3)CC2)CC1` (stereo not given) here?
**A.** -1%

**Q.** Which inhibition does the source give for `O=[N+]([O-])c1cccc(-c2nc(-c3ccc(Br)cc3)[nH]c2-c2ccc(Br)cc2)c1` here?
**A.** 2%

**Q.** For `COc1ccccc1-c1ccc(CNC(=O)C(CN2CCN(C)CC2)c2ccccc2)cc1` (stereo not given), which inhibition is on record?
**A.** 2%

**Q.** For `CCNS(=O)(=O)c1ccc(Oc2ccc([N+](=O)[O-])cc2)cc1`, which inhibition is on record?
**A.** 1%

**Q.** Which inhibition does the source give for `CCOc1cc2ncnc(Nc3ccc(OCc4ccccc4Br)c(OC)c3)c2cc1OCC` here?
**A.** 1%

**Q.** Which inhibition does the source give for `Cc1onc(-c2ccccc2Cl)c1C(=O)Nc1cc(Cl)c(Cl)cc1Cl` here?
**A.** 7%

**Q.** Which inhibition does the source give for `Cc1cc(OCC(=O)Nc2ccc(-c3nc4ccccc4[nH]3)cc2)cc(C)c1Cl` here?
**A.** -1%

**Q.** With `COc1cc(Cc2cnc(N)nc2N)ccc1OCc1ccc(NC(C)=O)cc1` as the molecule, how does the inhibition read?
**A.** -6%

**Q.** With `CCn1c(CN2CCN(Cc3ccccc3)CC2)nc2cc(NC(=O)c3cccs3)ccc21` as the molecule, how does the inhibition read?
**A.** 2%

Tested on: not listed separately
Experiment: inhibition of 3D7 malaria parasite growth – strain 3D7 (AID 2306);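 note: 0% = DMSO wells and 100% = chloroquine plus artemisinin control wells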
Settings: P. falciparum 3D7 erythrocytic growth, LDH absorbance, 72 h; at 2 µM; active compounds read high

**Q.** With `Cc1cc(NCCCCCCCCNc2cc(C)nc3ccccc23)c2ccccc2n1` as the molecule, how does the growth inhibition read?
**A.** 101% (active)

**Q.** For `CC(C)n1ncc2c(C(=O)N3CCCC4CCCCC43)cc(C3CC3)nc21` (stereo not given), which growth inhibition is on record?
**A.** 99% (active)

**Q.** With `CCCC1CCNC(C(O)c2ccnc3ccc(OC)cc23)C1` (stereo not given) as the molecule, how does the growth inhibition read?
**A.** 98% (active)

**Q.** For `CC(C)C(=O)n1ncc2c3c(N)nc(N)nc3ccc21`, which growth inhibition is on record?
**A.** 87% (active)

**Q.** Which growth inhibition does the source give for `Oc1ccc(CCCNc2nc(NCc3cccc4ccccc34)nc(N3CCNCC3)n2)cc1` here?
**A.** 100% (active)

**Q.** For `CC1N=C(N)N=C(N)N1OCc1ccccc1` (stereo not given), which growth inhibition is on record?
**A.** 94% (active)

**Q.** With `CC(C)c1cc(N)c2cc(NC(=O)COCC(=O)Nc3ccc4nc(C(C)C)cc(N)c4c3)ccc2n1` as the molecule, how does the growth inhibition read?
**A.** 95% (active)

**Q.** For `Cc1ccnc(Nc2nc(-c3ccccn3)cs2)c1`, which growth inhibition is on record?
**A.** 100% (active)

**Q.** With `NC(=O)c1cccc(C(=O)Nc2ccc(-c3cccc(-c4nc5ccc(C(F)(F)F)cc5[nH]4)c3)cc2)c1` as the molecule, how does the growth inhibition read?
**A.** 100% (active)

**Q.** Which growth inhibition does the source give for `COc1ccc(CC(=O)Nc2ccc(Nc3nc(C)cc(N(C)C)n3)cc2)cc1` here?
**A.** 97% (active)

**Q.** With `CC1(C)N=C(NC(=O)c2ccc([N+](=O)[O-])cc2)N=C(N)N1OCc1ccc2ccccc2c1` as the molecule, how does the growth inhibition read?
**A.** 95% (active)

**Q.** Which growth inhibition does the source give for `Cc1ccc(C)c(C2CCN(CCCCNC(=O)c3ccc(NC(=O)c4ccc(Cl)cc4)cc3)CC2)c1` here?
**A.** 94% (active)

**Q.** With `CCCc1ccc(NC(=O)c2ccc(CN3CCCN(Cc4cccc(O)c4)CC3)cc2)cc1` as the molecule, how does the growth inhibition read?
**A.** 101% (active)

**Q.** For `Cc1[nH]c(C)c(-c2ccc(OCc3cccc(C(F)(F)F)c3)nc2)c(=O)c1Br`, which growth inhibition is on record?
**A.** 99% (active)

**Q.** For `COc1ccccc1NC(=O)Nc1cccc(-c2cccc(-c3nc4ccc(C(F)(F)F)cc4[nH]3)c2)c1`, which growth inhibition is on record?
**A.** 101% (active)

**Q.** For `Cc1cc(NN=Cc2cccc(F)c2)c2ccc(F)cc2n1`, which growth inhibition is on record?
**A.** 101% (active)

**Q.** For `CN1CCc2cc(I)c(O)cc2C1Cc1ccccc1Cl` (stereo not given), which growth inhibition is on record?
**A.** 98% (active)

**Q.** With `O=C(/C=C/c1ccc(Cl)c(Cl)c1)NCCCCCN1CCN(C(=O)Nc2ccc(Cl)c(C(F)(F)F)c2)CC1` as the molecule, how does the growth inhibition read?
**A.** 100% (active)

**Q.** Which growth inhibition does the source give for `CCN1CCC(N(Cc2ccc(-c3ccc(C(F)(F)F)cc3)cc2)C(=O)Cn2c(CCc3cccc(F)c3F)cc(=O)c3ccccc32)C1` (stereo not given) here?
**A.** 93% (active)

**Q.** Which growth inhibition does the source give for `Cc1cc2nc(-c3ccc(/C=C/C(=O)NCc4ccc(Cl)c(Cl)c4)cc3)[nH]c2cc1C` here?
**A.** 98% (active)

**Q.** For `CC(=O)Nc1cccc(CNCc2ccc(-c3cnc(N4CCCC(C)(C)C4)nc3)cc2)c1`, which growth inhibition is on record?
**A.** 93% (active)

**Q.** For `Cc1cc(NCCc2ccccc2)nc(/N=C(\N)Nc2ccccc2Cl)n1`, which growth inhibition is on record?
**A.** 100% (active)

**Q.** Which growth inhibition does the source give for `CC(C)CC(NC(=O)c1cccc(OCCN2CCOCC2)c1)C(=O)NC(/C=N/NC(=O)c1ccccc1)CCc1ccccc1` (stereo not given) here?
**A.** 96% (active)

**Q.** With `CC(C)(C)c1cc(C(=O)Nc2ccc(C(=N)N)cc2)c(O)c(C(C)(C)C)c1` as the molecule, how does the growth inhibition read?
**A.** 101% (active)

**Q.** With `Cc1ccc2c(NN=Cc3ccc(N(C)C)cc3)cc(C)nc2c1` as the molecule, how does the growth inhibition read?
**A.** 99% (active)

**Q.** For `CC1CCCN(S(=O)(=O)c2cc(Br)cc3c2N(C(=O)C2CC2)CC3)C1` (stereo not given), which growth inhibition is on record?
**A.** 83% (active)

**Q.** For `Cc1cc(OCCCN2CCCCC2)ccc1NC(=O)COc1ccc(Cl)cc1C(=O)c1cc(C#N)cc(C(F)(F)F)c1`, which growth inhibition is on record?
**A.** 87% (active)

**Q.** Which growth inhibition does the source give for `CCCCCCN1CCC(NCc2cccc([N+](=O)[O-])c2)CC1` here?
**A.** 100% (active)

**Q.** For `CCCCCN1CCCN(Cc2cccc(NC(=O)c3ccc(Cl)c(Cl)c3)c2)CC1`, which growth inhibition is on record?
**A.** 89% (active)

**Q.** Which growth inhibition does the source give for `CCc1c(CCNCCCCCCNCCc2ccc([N+](=O)[O-])cc2)ccc(OC)c1OC` here?
**A.** 101% (active)

**Q.** With `Cc1cc(-c2ccc(NC(=O)N3CCc4cc(Br)c(N5CCN(C)CC5)cc43)cc2)ccc1C#N` as the molecule, how does the growth inhibition read?
**A.** 99% (active)

**Q.** Which growth inhibition does the source give for `COc1ccccc1C1CCN(C2CCC(NC(=O)/C=C/c3cc(F)cc(C(F)(F)F)c3)CC2)CC1` (stereo not given) here?
**A.** 98% (active)

**Q.** Which growth inhibition does the source give for `O=[N+]([O-])c1cccc(-c2nc(-c3ccc(Br)cc3)[nH]c2-c2ccc(Br)cc2)c1` here?
**A.** 99% (active)

**Q.** With `COc1ccccc1-c1ccc(CNC(=O)C(CN2CCN(C)CC2)c2ccccc2)cc1` (stereo not given) as the molecule, how does the growth inhibition read?
**A.** 90% (active)

**Q.** Which growth inhibition does the source give for `CCNS(=O)(=O)c1ccc(Oc2ccc([N+](=O)[O-])cc2)cc1` here?
**A.** 94% (active)

**Q.** For `CCOc1cc2ncnc(Nc3ccc(OCc4ccccc4Br)c(OC)c3)c2cc1OCC`, which growth inhibition is on record?
**A.** 100% (active)

**Q.** With `Cc1onc(-c2ccccc2Cl)c1C(=O)Nc1cc(Cl)c(Cl)cc1Cl` as the molecule, how does the growth inhibition read?
**A.** 90% (active)

**Q.** With `Cc1cc(OCC(=O)Nc2ccc(-c3nc4ccccc4[nH]3)cc2)cc(C)c1Cl` as the molecule, how does the growth inhibition read?
**A.** 99% (active)

**Q.** Which growth inhibition does the source give for `COc1cc(Cc2cnc(N)nc2N)ccc1OCc1ccc(NC(C)=O)cc1` here?
**A.** 98% (active)

**Q.** Which growth inhibition does the source give for `CCn1c(CN2CCN(Cc3ccccc3)CC2)nc2cc(NC(=O)c3cccs3)ccc21` here?
**A.** 97% (active)
